Screening data from PubChem BioAssay.
The list is not random: actives were taken first. Their share in the collection is about 3.5%.
MITF primary = human MITF inhibition, primary screen; O75030; AlphaScreen MITF homodimerization, bead proximity signal; inhibition, % at 2.6 µM; 650,000 tested, 0.91% active; AID 1259374; in the data active means inhibition above about 50%;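 further: 0% = vehicle wells with protein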
FBW7 activator = activators of human E3 ligase FBW7; Q969H0; AlphaScreen FBW7–phospho-cyclin E peptide binding, activator screen; normalized activity (activation), % at 26.1 µM; 650,000 tested, 0.13% active; AID 1259310; in the data active means normalized activity above about 1.9%;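 further: purified mutant Fbw7 with reduced substrate affinity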
TEAD-YAP block = TEAD-YAP interaction inhibition | HEK-TIYL cells, TEAD-Gal4/YAP UAS-luciferase luminescence | 640,000 tested, 1.4% active | inhibition, % at 9.12 µM; in the data active means inhibition above about 32%;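 further: 0% = median of test compound wells and 100% = reference inhibitor wells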
GPR151 ag = human GPR151 activation; Q8TDV0; PathHunter beta-arrestin GPR151 cells, luminescence; activation, % at 11.2 µM; 650,000 tested, 1% active; AID 1508602; in the data active means activation above about 4.9%;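 further: 0% = median of compound wells and 100% = cells with positive control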
* marks the source's active call; other numbers are inactive results; ! = not confirmed by another sample.

Results for Cc1cc(NC(=O)CSc2nc3ccccc3c(=O)n2C2CCCC2)no1 ?
MITF primary: 6; FBW7 activator: 0; TEAD-YAP block: 50*; GPR151 ag: 2

How did CCOC(=O)CN(c1ccccc1)S(=O)(=O)c1cc(C)c2[nH]c(=O)cc(C)c2c1 do in these assays?
MITF primary: -7; FBW7 activator: 0; TEAD-YAP block: -1; GPR151 ag: 0

How did CC(C)n1cnc2c(NC3CCN(Cc4ccccc4)CC3)nc(-c3ccc(C(=O)N4CCN(C)CC4)cc3)nc21 do in these assays?
MITF primary: -1; FBW7 activator: 0; TEAD-YAP block: 58*; GPR151 ag: 2

What do the screens show for `COc1cc(OC)cc(C(=O)N/N=C(\C)CC(=O)Nc2ccc(Br)cc2)c1`?
MITF primary: 13; FBW7 activator: 0; TEAD-YAP block: 54*; GPR151 ag: 1

How did COC(=O)Nc1nc2ccc(C(=O)c3ccc(F)cc3)cc2[nH]1 do in these assays?
MITF primary: 12; FBW7 activator: 0; TEAD-YAP block: 35*!; GPR151 ag: 0

What do the screens show for `O=C(Nc1ccc(-c2cn[nH]n2)cc1)C1COc2ccc(F)cc2C1` (stereo not given)?
MITF primary: 0; FBW7 activator: 0; TEAD-YAP block: 34*; GPR151 ag: 2

How did COC(=O)c1cccc2c1NC(c1ccc(C(=O)O)cc1)C1CC=CC21 (stereo not given) do in these assays?
MITF primary: 68*; FBW7 activator: -2; TEAD-YAP block: 5; GPR151 ag: 1

What do the screens show for `CCOC(=O)c1c(C)[nH]c(C(=O)CSc2nnnn2-c2ccc(Cl)cc2)c1C`?
MITF primary: -2; FBW7 activator: 0; TEAD-YAP block: -4; GPR151 ag: -2

What do the screens show for `Cc1ccc(-c2csc3ncnc(N4CCN(C)CC4)c23)cc1`?
MITF primary: 2; FBW7 activator: 0; TEAD-YAP block: 10; GPR151 ag: 0

How did CC(C)n1cnc2c(NC3CCN(Cc4ccccc4)CC3)nc(Nc3ccccn3)nc21 do in these assays?
MITF primary: 13; FBW7 activator: 0; TEAD-YAP block: 30; GPR151 ag: 0

Results for CC(=O)Nc1ccc(C(=O)OCC(=O)N2CCCC(C)C2)cc1 (stereo not given) ?
MITF primary: 8; FBW7 activator: 0; TEAD-YAP block: -4; GPR151 ag: -1

How did COc1cc(S(=O)(=O)N2CC(C)OC(C)C2)ccc1Br (stereo not given) do in these assays?
MITF primary: 3; FBW7 activator: 0; TEAD-YAP block: -4; GPR151 ag: -1

How did COc1ccccc1Cc1nc2cc(C)c(C)cc2[nH]c1=O do in these assays?
MITF primary: 7; FBW7 activator: 0; TEAD-YAP block: 7; GPR151 ag: 1

Results for O=C(O)CN(CCOCCOCCN(CC(=O)O)CC(=O)O)CC(=O)O ?
MITF primary: -1; FBW7 activator: 0; TEAD-YAP block: -3; GPR151 ag: 2

What do the screens show for `COc1cc(/C=N/NC(=O)c2cc(OC)c(OC)c(OC)c2)ccc1O`?
MITF primary: 1; FBW7 activator: 0; TEAD-YAP block: 56*; GPR151 ag: 1

How did COc1ccc(C(NC(C)=O)c2ccc3cccnc3c2O)cc1OC (stereo not given) do in these assays?
MITF primary: 66*; FBW7 activator: -1; TEAD-YAP block: 83*; GPR151 ag: 0

Results for O=C1NC(=S)N/C1=C\C=C\c1ccc([N+](=O)[O-])o1 ?
MITF primary: 78*; FBW7 activator: 0; TEAD-YAP block: 89*; GPR151 ag: 2

How did COc1ccc(-c2noc(-c3cc4cc(Br)ccc4oc3=O)n2)cc1 do in these assays?
MITF primary: 3; FBW7 activator: 0; TEAD-YAP block: 4; GPR151 ag: 2

Results for COc1cc(C(c2cc(Cl)c3cccnc3c2O)N2CCCC2)cc(OC)c1OC (stereo not given) ?
MITF primary: 37; FBW7 activator: -1; TEAD-YAP block: 16; GPR151 ag: 1

How did Oc1c(C(Nc2nccs2)c2ccccc2)ccc2cccnc12 (stereo not given) do in these assays?
MITF primary: 24; FBW7 activator: -1; TEAD-YAP block: 70*; GPR151 ag: 0

Results for O=C(Cc1nc2scc(-c3ccccc3)c2c(=O)[nH]1)N1CCCC1 ?
MITF primary: 6; FBW7 activator: 0; TEAD-YAP block: -2; GPR151 ag: 0

Results for Cc1cnc(N2CCCC2CO)nc1NCc1ccccc1 (stereo not given) ?
MITF primary: 2; FBW7 activator: 0; TEAD-YAP block: 50*; GPR151 ag: -1
